The whole screen tested about 310,000 compounds, of which about 14,000 (4.5%) showed an effect of 50% or more. The effect is printed as a negative number. What follows is part of a selection rich in strong results, with near analogues and random picks from the rest.
Target: human ether-à-go-go-related gene (hERG) potassium channel (human, UniProt Q12809)
Experiment: primary screen, population patch clamp on CHO cells stably expressing hERG; higher = less effect of the substance
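Also: peak tail current of the secondary pulse compared with the same well before compound.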

Chain of human ether-à-go-go-related gene (hERG) potassium channel (Q12809 whole entry, looked up): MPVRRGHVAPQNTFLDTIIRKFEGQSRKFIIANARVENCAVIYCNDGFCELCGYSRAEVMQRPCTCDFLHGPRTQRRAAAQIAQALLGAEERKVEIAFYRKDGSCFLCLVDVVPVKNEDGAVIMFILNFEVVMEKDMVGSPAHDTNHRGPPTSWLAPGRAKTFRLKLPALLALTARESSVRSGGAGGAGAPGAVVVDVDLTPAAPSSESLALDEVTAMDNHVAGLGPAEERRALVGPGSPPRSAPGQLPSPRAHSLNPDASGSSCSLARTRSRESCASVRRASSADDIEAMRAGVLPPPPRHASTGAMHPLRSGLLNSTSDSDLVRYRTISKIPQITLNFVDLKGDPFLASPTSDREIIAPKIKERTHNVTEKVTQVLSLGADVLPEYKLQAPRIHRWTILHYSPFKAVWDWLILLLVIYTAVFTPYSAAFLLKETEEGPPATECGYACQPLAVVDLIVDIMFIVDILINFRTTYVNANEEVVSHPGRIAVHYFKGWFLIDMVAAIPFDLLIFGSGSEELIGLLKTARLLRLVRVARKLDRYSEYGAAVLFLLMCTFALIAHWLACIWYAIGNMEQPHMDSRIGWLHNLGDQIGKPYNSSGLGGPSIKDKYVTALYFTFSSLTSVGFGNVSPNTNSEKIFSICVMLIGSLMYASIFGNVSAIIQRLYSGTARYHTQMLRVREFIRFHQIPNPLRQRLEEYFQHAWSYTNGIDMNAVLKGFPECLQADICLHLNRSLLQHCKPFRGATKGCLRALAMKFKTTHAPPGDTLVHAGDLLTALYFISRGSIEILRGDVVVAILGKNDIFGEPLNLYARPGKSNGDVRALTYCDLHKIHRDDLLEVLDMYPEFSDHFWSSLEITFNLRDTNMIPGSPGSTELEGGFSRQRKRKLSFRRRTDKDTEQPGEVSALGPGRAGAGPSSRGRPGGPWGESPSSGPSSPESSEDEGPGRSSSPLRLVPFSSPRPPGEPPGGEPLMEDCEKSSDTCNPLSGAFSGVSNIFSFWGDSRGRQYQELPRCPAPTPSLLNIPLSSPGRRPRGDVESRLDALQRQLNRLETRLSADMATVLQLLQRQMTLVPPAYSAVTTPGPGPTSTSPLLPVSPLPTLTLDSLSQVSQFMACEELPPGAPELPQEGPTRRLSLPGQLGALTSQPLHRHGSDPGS

Structure (SMILES)	hERG current change (%, negative = inhibition) at 10uM [%]
Cc1ccc(C(=O)CNc2ccccc2)cc1	16.2
O=C(O)C1=C[C@H](c2ccc(F)cc2)C[C@H](OCc2ccc(CO)cc2)O1	4.49
Cc1cccc(OCC(=O)Nc2cc(C)ccc2O)c1	12.4
Cc1c(C(=O)NCc2ccc(S(N)(=O)=O)cc2)oc2ccc(Cl)cc12	10
Cc1ccccc1CCNC(=O)C1CCC(=O)N(Cc2ccc(Cl)cc2)C1 (centres unmarked)	-33.4
CSCCC(NC(=O)c1ccc(Cl)cc1Cl)C(=O)NNC(=O)c1csc(N2CCOCC2)n1 (centres unmarked)	-56.8
CCC(=O)c1ccc2ncccc2c1	12.2
CCc1ccc(NC(=O)Cn2nc(C)n3cccc3c2=O)cc1	15
Cc1cc(C)c(S(=O)(=O)NCCCn2ccnc2)cc1C	4.04
CCOC(=O)CN1CC23C=CC(O2)C(C(=O)NCCc2ccccc2)C3C1=O (centres unmarked)	6.73
CC1CCc2c(sc3nc4n(c(=O)c23)CCS4)C1 (centres unmarked)	-10.3
Cc1ccn2cc(-c3cccc(NC(=O)c4ccccc4)c3)nc2c1	-19.6
CC1(C)Cc2c(C#N)c(NCc3ccco3)nc(-c3ccco3)c2CO1	-8.94
Oc1cccc2nc3ccccc3nc12	2.6
O=C(CSc1nnc2c(Cl)cc(C(F)(F)F)cn12)N(Cc1ccccc1)Cc1ccccc1	-28.6
COc1cc(CNc2ccc(N3CCOCC3)c(C(=O)O)c2)ccc1OCC(N)=O	-6.95
O=C(O)COc1ccc(/C=C2/SC(=S)N(Cc3ccccc3)C2=O)cc1	17.3
COc1ccc(-c2csc(NC(C)c3nc4cc(C(=O)NCCCO)ccc4n3Cc3ccc(C)cc3)n2)cc1 (centres unmarked)	9.34
CC1CCCCN1CCNC(=O)c1cc2c(-c3ccccc3F)nn(C)c2s1 (centres unmarked)	-56.1
COc1cccc(NC(=O)CSc2nnc(-c3ccoc3C)n2CC2CCCO2)c1 (centres unmarked)	-1.09
Cc1cccc(NC(=O)c2ccc3c(c2)C(=O)N(c2ccccc2C)C3=O)n1	-10.5
CC(C)c1ccc(S(=O)(=O)N2CCN(C(=O)CN3C(=O)NC(C)(c4ccccc4)C3=O)CC2)cc1 (centres unmarked)	-31.6
O=C(CN1CCCCC1)N/N=C/c1ccc(Cl)cc1	-66.9
N#Cc1cc2c(nc1SCC(=O)Nc1cc(Cl)ccc1Cl)C1CCN2CC1	-51.7

Structure (SMILES)	hERG current change (%, negative = inhibition) at 10uM [%]
CC1CC(C)CN(CCCSc2ccccc2)C1.O=C(O)C(=O)O (centres unmarked)	-64.3
CC1CCCN(C(=O)c2ccc(Cl)c(S(=O)(=O)N3CCCCCC3)c2)C1 (centres unmarked)	-76.3
CCC(C)(C)NC(=O)C(c1cccnc1)N(C(=O)c1csnn1)c1ccc(C)cc1 (centres unmarked)	10.6
O=C(Nc1ccc([N+](=O)[O-])cn1)c1cc(-c2cccc(Cl)c2)nc2ccccc12	-8.44
O=C(NCc1cccs1)c1ccc(CS(=O)Cc2cccc(Cl)c2)o1 (centres unmarked)	-39.6
O=C(Cc1ccc(F)cc1)Nc1nnc(SCC(=O)NC2CCCC2)s1	1.56
COc1ccc(CN2CCCC(N3CCN(c4ccc(OC)cc4)CC3)C2)cc1 (centres unmarked)	-45
COc1ccc(CN(C)CC(=O)Nc2ccc(Cl)cc2F)c(OC)c1.O=C(O)C(=O)O	-16.1
Cc1cccc(CCNC(=O)C2CCCN(c3ncnc4c3nc3n4CCCCC3)C2)c1 (centres unmarked)	-59.8
Cc1cc(NC(=O)C2CCN(S(=O)(=O)Cc3ccccc3)CC2)ccc1-n1cnnn1	-9.11
COc1cc2c(cc1OC)CN(C(=O)c1ccc(OC)c([N+](=O)[O-])c1)CC2	4.43
COc1cc(C(=O)N(C)CCOc2ccccc2)ccc1OCC(=O)Nc1cccc(C(F)(F)F)c1	-14.2
CC1(C)C2CCC(C2)C1(C)NC(=O)CN1CCCC1.Cl (centres unmarked)	-0.213
CCCNC(=O)c1ccc(N2CCC3(CC2)CC(c2cccc(Br)c2)=NO3)c(NC(=O)c2ccccc2)c1	-0.8
O=C(NCC(c1cccs1)N1CCOCC1)c1ccccc1NS(=O)(=O)c1ccc(Br)cc1 (centres unmarked)	-38.4
CCCCN1C(=O)/C(=C/c2ccc(N3CCCCCC3)cc2)C(=O)NC1=S	-22.9
N#Cc1ccc(NC(=O)CCc2ccc(S(=O)(=O)N3CCOCC3)cc2)cc1	-51.5
Cc1ccccc1C(=O)N1CCN(c2ccc([N+](=O)[O-])c(NCc3cccnc3)c2)CC1	-27
CCOC(=O)N1CCN(C(=O)CSc2nc3c([nH]c4ccccc43)c(=O)n2CCOC)CC1	-65.1
COc1cccc(C(=O)N(C)CC(=O)Nc2ccc(F)c(F)c2F)c1	11.4
O=C(c1ccco1)N1CCN(c2c([N+](=O)[O-])nn(-c3cccc(Cl)c3)[n+]2[O-])CC1	-38.1
COc1cccc(N2CCN(C(=O)CCc3nnc4ccc(N5CCCC5)nn34)CC2)c1	-28.7
CC(=O)Nc1ccc(NCc2ccc(C)s2)cc1	-3.79
